Rows were chosen to be rich in hits. Some 2.2% of all compounds tested hit in one or more screens of this group.
ATXN2 expr inh: Primary qHTS for Inhibitors of ATXN expression | HEK-293 ATXN2-luciferase reporter, luminescence, 24 h | Potency, µM (top dose mostly 57 µM), for the others: top-dose activity change, negative = inhibition, usual class: inhibitors | 0.72% of 360,000 active; also: potency is read from the fitted curve at half-maximal effect; % is scaled to controls: 0 for no effect and ±100 for the full control effect; nearly all actives have a fitted effect of over 55% in size
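qHTS (up to 57 uM final) was run with 24 h compound exposure of reporter cells at 37 °C. Each well was multiplexed: SteadyGlo luminescence measured ATXN2-luciferase expression after a fluorogenic Gly-Phe-AFC viability readout (25 uM final).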
HepG2 tox-1: qHTS for Inhibitors of TGF-b: Cytotox Counterscreen. HepG2 CAGA-GFP viability, ATP luminescence, 18 h. Potency, µM (titrated, usually from 46.1 µM), for inactives: at the highest dose activity change, negative = cytotoxicity, most hits filed as cytotoxic. 0.76% of 410,000 active; also: potency is read from the fitted curve at half-maximal effect
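HepG2 CAGA-GFP cells (1000/well, DMEM with 1% FBS) received compound, then TGF-beta at 500 pg/mL final, and were incubated 18 hours at 37 degrees C. Viability was read by CellTiter-Glo luminescence. Media-only wells were set as complete cell-killing and DMSO as no toxicity.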
TGFb inhibitor: qHTS for Inhibitors of TGF-b | HepG2 CAGA-GFP TGF-b/SMAD3 reporter, GFP fluorescence, 18 h; TGF-beta stimulated, 500 pg/mL final | Potency, µM (top dose mostly 46.1 µM), for the others: at the top dose activity, negative = inhibition, most hits filed as inhibitors | 1.2% of 410,000 active | AID 588855, 2011; also: potency is read from the fitted curve at half-maximal effect; % is scaled to controls: 0 for no effect and ±100 for the full control effect; nearly all actives have a fitted effect of over 65% in size
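Read-out: total well GFP (ex488/em500-530) summed from mean per-cell fluorescence. Cells: HEPG2 CAGA-GFP, 1% FBS DMEM, 18 h at 37 degrees C with 500 pg/mL final TGF-beta. Unstimulated wells served as the full-inhibition control; stimulated DMSO wells = 0%.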
LDHA block: qHTS assay for inhibitors of human lactate dehydrogenase; L-lactate dehydrogenase A chain (Homo sapiens), P00338; purified LDHA, NADH/diaphorase-resazurin fluorescence; stronger effect = lower value; activity change, % (values are at about 110 or 230 µM); 0.15% of 480,000 active; in the data active = activity change below about -30%; inconclusive = mostly about -25% to -30%;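 also: plate controls were DMSO wells for no effect and wells without enzyme for full effect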
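Human LDH5 at 2 nM final in Tris HCl pH 7.4 with 0.06 mM NADH and 0.2 mM pyruvate, reacted 5 minutes at room temperature. Remaining NADH coupled via diaphorase/resazurin; resorufin fluorescence read at 0 and 20 minutes, normalized to enzyme-free and DMSO wells.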
IDH1 R132H inh: qHTS for Inhibitors of mutant isocitrate dehydrogenase 1 (IDH1): qHTS | Isocitrate dehydrogenase [NADP] cytoplasmic (Homo sapiens), O75874 | IDH1-R132H enzyme, NADPH consumption, diaphorase/resazurin fluorescence | Potency, µM (top dose mostly 76.6 µM), for inactives: at the highest dose activity change, negative = inhibition, usual class: inhibitors | 0.093% of 390,000 active | AID 602179, 2012; also: potency is read from the fitted curve at half-maximal effect; % is scaled to controls: 0 for no effect and ±100 for the full control effect; nearly all actives have a fitted effect of over 65% in size
Target sequence (O75874 whole entry R132H, stated change not applied): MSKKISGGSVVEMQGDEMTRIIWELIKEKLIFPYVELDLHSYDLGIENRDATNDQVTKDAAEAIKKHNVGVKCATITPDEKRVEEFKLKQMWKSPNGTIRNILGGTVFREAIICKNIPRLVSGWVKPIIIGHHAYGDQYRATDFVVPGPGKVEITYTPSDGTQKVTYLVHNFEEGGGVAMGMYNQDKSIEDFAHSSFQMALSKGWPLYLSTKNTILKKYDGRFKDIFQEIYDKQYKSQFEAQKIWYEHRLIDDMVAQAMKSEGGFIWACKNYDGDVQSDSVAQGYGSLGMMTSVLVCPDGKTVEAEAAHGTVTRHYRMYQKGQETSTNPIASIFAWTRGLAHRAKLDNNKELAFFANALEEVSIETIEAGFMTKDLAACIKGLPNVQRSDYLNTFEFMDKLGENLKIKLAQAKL
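IDH1-R132H (0.5 ug/mL dispensed) in pH 7.5 Tris buffer was preincubated 30 min with compound, then given a substrate mix of 0.016 mM NADPH and 2 mM alpha-KG for 80 min at room temperature; remaining NADPH was read by diaphorase/resazurin fluorescence.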
S2 tox: Viability Counterscreen for Primary qHTS for Inhibitors of ATXN expression; S2 cells (HEK-293 line with an ATXN2-luciferase reporter) viability, CellTiter-Fluor protease fluorescence, 24 h; Potency, µM (top dose mostly 56.7 µM), hits mostly cytotoxic; 0.49% of 400,000 active; AID 651635, 2014; also: potency is read from the fitted curve at half-maximal effect; nearly all actives have a fitted effect of over 40% in size
TGFb CAGA inh: qHTS for Inhibitors of TGF-b: Confirmation of Cherry Picks. shares compounds with TGFb inhibitor. HepG2 CAGA-GFP TGF-b reporter, GFP fluorescence, 18 h; cells stimulated with TGF-beta, 500 pg/mL. Potency, µM (highest dose often 46.1 µM), for the others: at the top dose activity, negative = inhibition, hits mostly inhibitors. 63% of 1,600 active; also: potency is read from the fitted curve at half-maximal effect; % is scaled to controls: 0 for no effect and ±100 for the full control effect; nearly all actives have a fitted effect of over 65% in size
HepG2 tox-2: qHTS for Inhibitors of TGF-b: Cytotox Counterscreen for Cherry Picks | 27% of 1,600 active | shares compounds with TGFb inhibitor | AID 720535, 2013 | HepG2 CAGA-GFP viability, ATP luminescence, 18 h; cells stimulated with TGF-beta, 500 pg/mL | Potency, µM (top dose mostly 46.1 µM), for the others: at the top dose activity, negative = cytotoxicity, usual class: inhibitors; also: potency is read from the fitted curve at half-maximal effect; % is scaled to controls: 0 for no effect and ±100 for the full control effect; nearly all actives have a fitted effect of over 70% in size
CCL64 TGFb inh: qHTS for Inhibitors of TGF-b: CCL64 Cells Orthogonal Assay for Cherry Picks; 41% of 1,600 active; AID 720536, 2013; CCL64 CAGA-GFP reporter, TGF-b stimulated, GFP fluorescence, 18 h; shares compounds with TGFb inhibitor; Potency, µM (series often up to 46.1 µM), without a hit: at the highest dose activity, negative = inhibition, hits mostly inhibitors; also: potency is read from the fitted curve at half-maximal effect; nearly all actives have a fitted effect of over 65% in size
TGFb COP inh: qHTS for Inhibitors of TGF-b: Hit Validation in HepG2 Cells using COP promoter. Potency, µM (series often up to 46.1 µM), without a hit: top-dose activity, negative = inhibition, most hits filed as inhibitors. shares compounds with TGFb inhibitor. 3% of 1,600 active. HepG2 COP-GFP TGF-b reporter, GFP fluorescence, 18 h; cells stimulated by added recombinant TGF-beta; also: potency is read from the fitted curve at half-maximal effect; nearly all actives have a fitted effect of over 70% in size
Numbers without * were called inactive; i = inactive; ? = inconclusive; . = not tested or not shown. Unless noted, calls follow the shape of the dose curve; as a rule, active = well fitted curve in the direction sought with a large enough effect; inconclusive = small, poorly fitted or top-dose-only effect, or another doubt; inactive = no such curve, though single readings can be large; an effect the other way counts as inactive or inconclusive.

SMILES | ATXN2 expr inh | HepG2 tox-1 | TGFb inhibitor | LDHA block | IDH1 R132H inh | S2 tox | TGFb CAGA inh | HepG2 tox-2 | CCL64 TGFb inh | TGFb COP inh
O=c1n(Cc2ccccc2)nc2n1-c1ccccc1OC2 | 37.4% | -2.2% | 8.5% | -0.6 | -7.3% | i | . | . | . | .
Cc1cccc(C)c1OCC(=O)Nc1oc(-c2ccccc2)c(-c2ccccc2)c1C#N | -1.1% | -5.3% | 12.6µM* | -9.3 | 1.0% | i | ? | ? | ? | 26.9%
O=S(=O)(CC(CN1CCCCC1)N1CCCCC1)c1ccc2ccccc2c1 (configuration not stated) | -20.2% | 11.2µM* | 3.16µM* | 1.0 | 0.0% | i | 13µM* | 13µM* | ? | ?
O=C1c2cccc(OCc3ccc(F)cc3)c2CCN1Cc1ccc(F)cc1 | ? | -28.8% | 6.31µM* | -3.0 | -1.7% | i | 23.1µM* | ? | 13µM* | 31.4%
O=C(O)CCCN=C1NC2(CCCC2)Cc2ccccc21 | -0.9% | 0.0% | -1.8% | -8.0 | 5.4% | i | . | . | . | .
CC1(C(=O)NC2CCCCC2)Cn2nc(-c3ccco3)cc2C(=O)N1c1ccccc1F (configuration not stated) | . | . | . | 0.3 | . | . | . | . | . | .
Cc1ccc(NC(=O)C(C)Sc2nc(C)c(C)n2CC(C)C)cc1 (configuration not stated) | . | . | . | 1.1 | . | . | . | . | . | .
O=S(=O)(c1ccc2nc(SCc3ccc(Cl)cc3)[nH]c2c1)N1CCOCC1 | -20.9% | -18.9% | 10µM* | -4.5 | -0.7% | i | 11.6µM* | -23.4% | ? | 20.0%
C=C(C(=O)c1ccccc1)C(C)CC(=O)c1ccccc1 (configuration not stated) | ? | -3.3% | 12.6µM* | -6.9 | -7.1% | . | 4.61µM* | 14.6µM* | 14.6µM* | -42.6%
Brc1cc(Br)c2ncnc(N3CCCCC3)c2c1 | -23.3% | -40.4% | 6.31µM* | -7.7 | 6.0% | i | 9.2µM* | 4.11µM* | ? | 42.1%
Cc1cccc(NC(=O)CSc2nc3c(oc4ccccc43)c(=O)n2-c2ccccc2)c1 | -3.2% | -11.3% | -17.4% | -0.9 | 4.0% | i | . | . | . | .
CCNC(=O)c1sc(=S)n(-c2ccc(C)cc2)c1N | 3.2% | -12.2% | -1.4% | -9.2 | 6.8% | i | . | . | . | .
O=C(CNc1ccc(Cl)c(C(F)(F)F)c1)N1CCN(S(=O)(=O)c2ccccc2)CC1 | -5.6% | -8.4% | 12.6µM* | -7.8 | 1.4% | i | 11.6µM* | -2.7% | -25.1% | -10.1%
COc1ccc(C(=O)/C=C/Nc2cc(C)on2)cc1 | 85.0% | 3.9% | 9.9% | -5.0 | 6.6% | i | . | . | . | .
Cc1ccc(Cn2ccsc2=NC(=O)COC(=O)c2ccc(NC(=O)CC#N)cc2)cc1 | -4.3% | -21.0% | ? | -3.9 | -0.4% | i | . | . | . | .
CCOc1ccc(C2=Nn3c(nnc3-c3ccccc3OC)SC2)cc1 | -18.6% | -23.5% | 10µM* | -1.8 | 3.6% | i | 0.231µM* | -7.9% | 0.461µM* | -5.9%
COc1ccccc1CCC(=O)N(C)CC(=O)Nc1ccc(Cl)c(C(F)(F)F)c1 | -8.4% | -9.0% | 11.2µM* | 0.7 | 0.5% | i | ? | -20.3% | ? | -0.5%
COc1ccc(/C=C2\COc3ccccc3C2=O)cc1OC | 3.8% | 1.2% | 15.8µM* | -2.2 | 4.6% | i | ? | ? | 18.4µM* | 6.3%
C/C=C(\C)C(=O)OC1c2c(ccc3ccc(=O)oc23)OC(C)(C)C1OC(C)=O (configuration not stated) | -7.7% | -22.5% | 3.3% | 1.5 | 5.1% | ? | . | . | . | .
CN(C)CC(C(=O)c1ccccc1)c1ccccc1 (configuration not stated) | 22.4µM* | 8.91µM* | 3.98µM* | -1.6 | 7.1% | . | 5.17µM* | 10.3µM* | 3.26µM* | ?
O=C(Nc1cccc(C(F)(F)F)c1)c1ccc2snnc2c1 | -4.8% | -20.7% | 3.3% | 3.4 | -3.6% | i | . | . | . | .
COc1cccc(/C=N/NC(=O)c2ccccc2NC(=O)c2ccco2)c1OC | . | 5.0% | 4.9% | -4.8 | -0.3% | i | . | . | . | .
COC(=O)C1=C(C)NC(=O)CC1C(=O)Nc1cc(Cl)ccc1C (configuration not stated) | . | . | . | -21.6 | . | . | . | . | . | .
CC1CCCC(C)N1C(=O)Cn1cc(/C=C2/C(=O)Nc3ccccc32)c2ccccc21 (configuration not stated) | ? | -16.8% | 6.31µM* | -6.8 | 3.1% | ? | ? | -20.9% | ? | 2.1%
COc1ccc(-n2cc(C(=O)O)c3ccccc3c2=O)cc1 | -5.4% | 1.6% | 8.5% | -16.7 | -4.4% | i | . | . | . | .
COc1cc(-c2cc(C(=O)Nc3ccc(S(=O)(=O)NCc4ccco4)cc3)c3ccccc3n2)cc(OC)c1OC | -11.6% | -0.1% | 3.7% | -3.8 | 0.2% | i | . | . | . | .
O=C1CCCN1c1ccc(S(=O)(=O)NCc2ccco2)cc1 | 10.1% | 8.0% | 2.0% | -0.5 | 5.5% | i | . | . | . | .
O=S(Cc1ccc(Br)cc1)Cc1nnc(SCc2ccc(Br)cc2)n1-c1ccccc1 (configuration not stated) | -34.9% | -40.8% | 8.91µM* | 2.5 | -0.6% | i | 20.6µM* | ? | ? | 44.4%
